In PubChem BioAssay AID485313 (National Center for Advancing Translational Sciences (NCATS), 2010):
Among all 320,000 compounds or so, about 7,600 (2.4%) were called active. Another 3% or so got no clear call; they are omitted. Only a selection was taken, and actives are over-represented in it overall. Unmarked numbers belong to inactive results. Calls come from the whole dose curve; as a rule, active = well fitted activation curve with a large enough effect; inconclusive = small, poorly fitted or top-dose-only effect; inactive = no such curve, though single readings can be large or run the other way.

test: qHTS Assay for NPC1 Promoter Activators; settings: Huh7 NPC1 promoter luciferase reporter, 24 h; series mostly up to 9.22 µM; activation: at the top concentration; note: nearly all actives have a fitted effect of over 60% in size; for activation: % of control where 0% means no effect
Description: NIH Chemical Genomics Center [NCGC] NIH Molecular Libraries Probe Production centers Network [MLPCN] MLPCN Grant: MH089375-01A1 Assay Submitter (PI): Yiannis A. Ioannou NCGC Assay Overview: Niemann Pick Type C (NPC) is a rare neurodegenerative lipidosis that is characterized by lipid storage in the endosomal/lysosomal system. Treatment modalities for this devastating disease are currently non-existent due to the severe obstacles associated with accessing the central nervous system with proteins or genes. The majority of mutations causing NPC disease are missense mutations that are distributed throughout the length of the NPC1 protein, with the most prevalent being the I1061T allele. Although NPC1 mutant proteins may be functional, they are typically trapped in the ER due to misfolding. […] We have developed and optimized a cell based luciferase reporter assay in 1536 well format for the identification of up-regulators of the mutant NPC1 promoter.
The NPC1 promoter is cloned in front of the luciferase reporter gene, therefore NPC promoter activation results in luciferase expression. Frozen stock of the NPC1 promoter transfected Huh7 cells were obtained from the laboratory of Dr. Yiannis Ioannou (The Mount Sinai School of Medicine, New York, NY). Cells were propagated and maintained at NCGC in medium containing RPMI-1640 supplemented with 10% FBS, 2mM L-glutamine, and 50ug/ml penicillin/streptomycin. Cells were harvested in and plated for assays in OP-MEM I reduced-serum medium supplemented with 10% FBS. The Amplite luciferase reporter gene assay kit was purchased from ABD Bioquest and prepared/stored according to manufacturers recommendations. qHTS Assay Setup: 1.#Dispensed 5ul of Huh7 cells stably expressing NPC1-luciferase at a density of 1500 cells per well 1536-well plates. 2.#Incubate cells at 37C, 5% CO2, and 95% humidity for 2 hours. 3.#Transferred 23nl per well of compound in DMSO solution. 4.#Incubated at 37C, 5% CO2, and 95% humidity for 24 hours. 5.#Dispensed 3ul per well of Amplite reagent(ABD Bioquest) per well. 6.#Incubate at ambient for 10 minutes. 7.#Read using the luminescence protocol on the ViewLux plate reader (Perkin Elmer).
Potency is the fitted concentration of half-maximal effect.

Compound	Potency	activation [%]
Cc1cnc(NC(=O)c2ccccn2)s1	447 nM (active)	–
O=C1COc2ccc(C(=O)CSc3ccc(Br)cc3)cc2N1	–	3.97
CN(C)/C=C/C(=O)c1ccccc1F	–	0.124
CC(=O)c1c(C)[nH]c(C(=O)OCC(=O)Nc2c(C)cccc2C)c1C	–	-10.2
COc1cc(OC)cc(C(=O)NCC(=O)N2CCCCCCC2)c1	–	1.24
c1csc(-c2cn3c(n2)SCC3)c1	–	10.9
COc1ccc(/C(O)=C2/C(=O)C(=O)N(c3nc(C)c(C)s3)C2c2ccco2)cc1 (configuration not stated)	–	2.32
CCN(CC)C(=O)N(CC)Cc1ccccc1	–	-5.42
O=C(Nc1cccc(-c2nc3ncccc3o2)c1)c1ccco1	–	-2.98
COc1ccc2c(c1OC)C(=O)c1ccccc1C2=O	2820 nM (active)	–
Cc1ccc(SCCC(=O)NCc2ccccn2)cc1	–	-9.37
N#CC(=C1CCCC1)c1nc(-c2ccc(Cl)cc2)cs1	2510 nM (active)	–
C=CCn1c(C)cc(C2=NNC(=NCC)SC2)c1C	–	-28.2
CCOc1cc(/C=C/C(=O)OCC(=O)NCCN2C(=O)CSC2=O)ccc1OCC(C)C	–	0.0126
COc1ccc(F)cc1C(=O)COC(=O)c1n[nH]c(=O)c2ccccc12	–	0.129
Cc1ccc(S(=O)(=O)N(C)C)cc1NC(=O)C(C)OC(=O)c1ccc2ccccc2n1 (configuration not stated)	–	-4.07
Cc1cnc(C(=O)OCC(=O)N2CCc3ccccc32)cn1	–	9.65
O=C(COC(=O)c1ccccc1Cl)NC1CCCCCCC1	–	-2.13
Cc1nc2cc(NC(=O)Nc3cccc(F)c3)ccc2n1C	100 nM (active)	–
Cc1ccc(/C=C/C(=O)OCC(=O)Nc2cccnc2Cl)cc1	–	-3.1
CC(=O)Nc1ccc(NC(=O)CSc2nnc(C3CC3)n2-c2ccccc2)cc1	–	-5.77
CCN(CC(=O)Nc1ccc(NC(C)=O)cc1)C(=O)CSC(=S)N1CCCC1	–	1.02
CCc1ccc(NC(=O)Cn2nnc(C(=O)NCc3ccc4c(c3)OCO4)c2N)cc1	–	0.519

Compound	Potency	activation [%]
Cn1c(=O)c(C(=O)Nc2ncccn2)c(O)c2ccccc21	2820 nM (active)	–
Cc1cc(N=Nc2ccc3ccccc3c2)ccc1O	2240 nM (active)	–
O=S(=O)(c1ccc(SCc2ccc(Br)cc2)nc1)N1CCOCC1	–	0.635
Brc1ccccc1C1Nc2cccc3cccc(c23)N1	–	-5.12
O=C(c1ccncc1)N1CCN(c2ccc3ccccc3n2)CC1	–	-0.852
Cc1ccc(S(=O)(=O)N2CCCCC2)cc1NC(=O)c1cccnc1	–	-2.18
COc1cccc(-c2nnc(SCCOc3ccc4c(C)cc(=O)oc4c3)o2)c1	–	0.563
O=C(CSCc1ccc(Cl)cc1)N1CCCCC1	6310 nM (active)	–
Cc1ccccc1-c1nnn(CC(=O)c2ccc(S(=O)(=O)N3CCCC3)cc2)n1	–	0.639
COc1ccccc1NC(=O)COC(=O)COc1ccccc1F	–	0.971
O=C(O)CSc1ccc(S(=O)(=O)N2CCCC2)cn1	–	-3.11
O=C(Nc1ccon1)c1cccc(Cl)c1	–	0.217
Cc1ccccc1Nc1nc(N)nc(CSc2ccccc2)n1	1260 nM (active)	–
O=C(CNC(=O)c1ccccc1Br)NCCSc1ccc(Br)cc1	–	-2.8
O=S(=O)(NCCCCCCNS(=O)(=O)c1c(F)cccc1F)c1ccc2c(c1)OCCO2	–	1.24
O=C(CN1CCN(S(=O)(=O)c2ccc(Cl)s2)CC1)N1CCCCC1	–	-0.339
Cc1ccc(N/C=C/C(=O)c2ccccc2)cc1C	2000 nM (active)	–
CSc1ncccc1C(=O)NC1CCCCCC1	–	-4.31
CCOc1ccc2nc(N(CCN(C)C)C(=O)c3ccc4ccccc4c3)sc2c1	–	-4.66
COc1ccccc1-n1ccnc1SCC(=O)NC(C)(C)C	–	-0.961
CCCNS(=O)(=O)c1ccc(CCC(=O)NCc2cccnc2)cc1	–	-2.07
Cc1nnc(NC(=O)/C=C/c2ccco2)s1	2510 nM (active)	–
COc1ccccc1C(=O)NC(=O)COC(=O)C1CC1	–	2.15

Compound	Potency	activation [%]
O=c1c2ccccc2c(-c2ccc(F)cc2)nn1-c1ccc(C(F)(F)F)cc1	–	-4.99
Cc1csc(=O)n1CCC(=O)OCC(=O)NNC(=O)c1ccc(Br)cc1	–	-1.37
O=C(NCc1cccnc1)c1cn(-c2ccccc2)nc1-c1cccs1	–	15.3
Cc1cc(C(=O)CSc2nc(N)cc(=O)[nH]2)c(C)n1-c1cccc(F)c1	–	-13.5
COc1ccc(C2Nc3ccccc3C(=O)N2c2ccc(F)cc2)cc1Cn1nnc2ccccc21 (configuration not stated)	–	14.1
N#Cc1ccc(C(=O)OCC(=O)NC(=O)NC2CCCCC2)cc1	–	-1.04
Cc1cc(=O)oc2cc(NC(=O)C(C)Oc3ccccc3)ccc12 (configuration not stated)	–	2.89
CC(C)CCNC(=O)c1ccc2c(Cl)c3c(nc2c1)CCC3	2000 nM (active)	–
CC(C)(C)OC(=O)NCCCCCNC(=O)c1[nH]cnc1C(=O)Nc1nccs1	–	9.24
Cc1ccnc(-n2sc3ccccc3c2=O)n1	–	0.72
CN1CCN(S(=O)(=O)c2cccc(C(=O)Nc3sccc3C#N)c2)CC1	–	6.45
COc1ccc(N2CCN(C(=O)c3ccc4c(Cl)c5c(nc4c3)CCCC5)CC2)cc1	–	-3.17
CC1CC1C(=O)OCC(=O)Nc1cccc(F)c1 (configuration not stated)	–	-0.27
CN=c1scc(-c2cc(OC)ccc2OC)n1/N=C/c1c(C)[nH]c2ccccc12	–	-0.11
O=c1c(-c2ccccc2)coc2cc(O)ccc12	3160 nM (active)	–
COc1ccc(-c2noc(-c3ccc(C)cc3)n2)cc1	2000 nM (active)	–
COC(=O)[C@]1(C)CCC[C@@]2(C)C3CC[C@]4(OC(C)=O)C[C@@]3(CCC21)CC4=NO (some centres not stated)	–	4.54
Nn1c(SCC(=O)Nc2nccs2)nnc1-c1ccco1	–	-4.18
COc1ccc(C(=O)COC(=O)c2ccc([N+](=O)[O-])s2)cc1OC	–	-2.25
O=C(Nc1nc(-c2ccc(-c3ccccc3)cc2)cs1)c1cnccn1	–	7.86
Clc1ccc2nc(CSc3ccccc3)cn2c1	501 nM (active)	–
